In PubChem BioAssay:
A number with no mark means an inactive call. Active and inactive are the calls of the source.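 The calls were made as follows: active = mean inhibition over 43.08%, the solvent-only control mean plus 3 SD; inactive = the rest.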

Each compound was assayed against Nuclear receptor coactivator 3 (Homo sapiens) (UniProt Q9Y6Q9) (assay: SRC3 coactivator transcriptional activity inhibitors, confirmation, cell-based, luminescence, quadruplicate (AID 588792;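 also: 0% = DMSO treated cells and 100% = gossypol at 36 µM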)). Settings: HEK293 GAL4-SRC3 luciferase reporter, at 3.6 µM, stronger effect = higher value.
Nuclear receptor coactivator 3 (Homo sapiens), sequence (Q9Y6Q9 whole entry, looked up, the tested form may be a part): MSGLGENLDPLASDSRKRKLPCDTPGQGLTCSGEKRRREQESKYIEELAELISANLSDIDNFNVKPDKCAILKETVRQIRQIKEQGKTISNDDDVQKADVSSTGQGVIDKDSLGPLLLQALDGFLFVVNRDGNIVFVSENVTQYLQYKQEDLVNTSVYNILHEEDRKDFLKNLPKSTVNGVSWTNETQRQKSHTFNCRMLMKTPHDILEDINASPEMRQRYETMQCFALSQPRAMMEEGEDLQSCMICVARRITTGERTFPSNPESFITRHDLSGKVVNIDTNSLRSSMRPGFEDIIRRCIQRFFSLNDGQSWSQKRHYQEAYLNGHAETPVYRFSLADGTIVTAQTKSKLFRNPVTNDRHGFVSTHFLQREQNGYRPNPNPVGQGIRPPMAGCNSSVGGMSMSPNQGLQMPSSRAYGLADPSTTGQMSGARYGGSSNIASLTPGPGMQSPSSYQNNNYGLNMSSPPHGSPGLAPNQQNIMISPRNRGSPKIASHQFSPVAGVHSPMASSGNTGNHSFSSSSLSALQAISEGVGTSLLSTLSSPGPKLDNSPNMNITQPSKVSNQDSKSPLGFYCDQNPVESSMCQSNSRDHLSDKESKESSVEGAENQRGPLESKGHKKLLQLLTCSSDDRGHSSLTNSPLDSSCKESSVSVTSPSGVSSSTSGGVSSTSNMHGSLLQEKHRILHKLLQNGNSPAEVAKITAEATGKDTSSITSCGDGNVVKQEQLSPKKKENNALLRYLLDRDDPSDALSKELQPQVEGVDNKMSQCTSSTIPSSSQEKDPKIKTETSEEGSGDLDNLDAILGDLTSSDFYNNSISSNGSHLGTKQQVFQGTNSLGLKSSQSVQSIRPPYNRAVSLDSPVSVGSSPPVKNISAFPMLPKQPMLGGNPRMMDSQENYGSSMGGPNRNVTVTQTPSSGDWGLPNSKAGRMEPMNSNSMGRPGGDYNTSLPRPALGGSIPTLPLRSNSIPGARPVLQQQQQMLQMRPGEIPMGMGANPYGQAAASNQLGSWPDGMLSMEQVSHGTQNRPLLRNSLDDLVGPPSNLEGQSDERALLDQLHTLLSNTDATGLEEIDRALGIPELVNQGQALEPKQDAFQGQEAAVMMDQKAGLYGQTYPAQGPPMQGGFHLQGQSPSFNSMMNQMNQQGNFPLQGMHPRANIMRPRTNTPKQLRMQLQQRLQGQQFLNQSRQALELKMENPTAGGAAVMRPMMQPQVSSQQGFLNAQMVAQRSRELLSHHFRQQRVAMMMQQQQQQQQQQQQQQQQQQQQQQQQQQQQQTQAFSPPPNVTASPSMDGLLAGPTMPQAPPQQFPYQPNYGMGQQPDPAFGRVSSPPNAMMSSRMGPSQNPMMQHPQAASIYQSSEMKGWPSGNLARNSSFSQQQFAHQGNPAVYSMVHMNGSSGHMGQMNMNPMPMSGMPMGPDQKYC
`CN1CCN(S(=O)(=O)c2cccc(C(=O)N(C)CC(=O)Nc3ccc(Cl)c(Cl)c3)c2)CC1` gave an inhibition of 21%.
`C=CCc1cc(C(=O)N2CCCCC2)ccc1O` gave an inhibition of 14.5%.
For `CC(=O)c1c(C)n(-c2ccc(Br)cc2)c2ccc(O)cc12`, the inhibition was 53.3% (active).
`COc1ccc(CNC(=O)c2ccc(Cl)c(S(=O)(=O)N3CCOCC3)c2)cc1OC` showed an inhibition of 12.8%.
`C/C(=N\NC(N)=S)C1C2C3CC4C5CC(C42)C1C53` (stereo not given) gave an inhibition of 28.5%.
In the case of `COc1ccc(-n2nc(C(=O)NCC(=O)NCC3COc4ccccc4O3)c3ccccc3c2=O)cc1OC` (stereo not given), the inhibition is reported as -4.76%.
For `Brc1ccc(N=Nc2ccc3ccccc3n2)cc1`, the inhibition was 51.2% (active).
`NCCCn1c(C(=O)c2cc(Cl)c(N)c(Cl)c2)c2ccc([N+](=O)[O-])cc2[n+]1[O-]` showed an inhibition of 26.8%.
`S=C(N/N=C/c1ccc2ncccc2c1)Nc1cccnc1` showed an inhibition of -1.24%.
`CCCCc1c(O)nc(SCC(=O)NCC2CCCO2)[nH]c1=O` (stereo not given) showed an inhibition of -3.37%.
`COc1ccc(/C(C)=N/NC(=O)c2cccc(S(=O)(=O)N3CCCC3)c2)c(O)c1` was tested, and the inhibition was 67.9% (active).
Compound `O=C(Nc1ccn(Cc2ccccc2F)n1)c1ccc(COc2ccccc2Cl)cc1` has an inhibition of 10.9%.
Compound `CC(=O)Nc1ccc(S(=O)(=O)NCCSCc2ccccc2Cl)cc1` has an inhibition of 12.3%.
`CCOC(=O)c1c(NC(=S)N2CCN(C)CC2)sc2c1CCN(C(=O)OCC)C2` gave an inhibition of 35.5%.
Compound `CSCc1cc(N(C)c2ccccc2)nc(-c2ccccn2)n1` has an inhibition of -19.7%.
With `CC1CCCCC12NC(=O)N(CC(=O)N1CCN(Cc3ccc(C#N)cc3)CC1)C2=O` (stereo not given) the inhibition was -3.89%.
In the case of `S=c1[nH]nc(C2CCCCC2)n1/N=C/c1ccco1`, the inhibition is reported as -2.38%.
With `CCN(CC)c1ccc(/C=N/NC(=O)c2ccc3nc[nH]c3c2)c(O)c1` the inhibition was 51.3% (active).
`Cc1nccc(-c2ccc(-n3cnc4ccccc43)cc2)n1` showed an inhibition of 23.8%.
`COc1ccc2nc(C)cc(SCC(=O)N/N=C/c3ccc(O)cc3O)c2c1` showed an inhibition of 24.1%.
For `COc1ccc2nc(NC(=O)C3CCN(S(=O)(=O)c4cccs4)CC3)sc2c1`, the inhibition was 20.3%.
With `COc1ccc(OC)c(C2C3=C(CCCC3=O)NC3=C2C(=O)CCC3)c1` the inhibition was 4.98%.
For `CCN1CCN(c2cc(C)c3cc(NC(=S)N4CCCC(C)C4)ccc3n2)CC1` (stereo not given), the inhibition was 45.3% (active).
For `COc1ccc(C(CNC(=O)C(C)(C)Oc2ccc(Cl)cc2)N2CCCCC2)cc1` (stereo not given), the inhibition was 11.2%.
For `CC(C)C(=O)N1CCN(c2ccc(NC(=O)COc3ccccc3[N+](=O)[O-])cc2)CC1`, the inhibition was 12.7%.
Work on `CCC(C)c1ccc(NC(=S)N2CCN(C(=O)C3CCCO3)CC2)cc1` (stereo not given) yielded an inhibition of 8.54%.
In the case of `O=C1N=c2ccccc2=C1c1sc(=O)[nH]c1O`, the inhibition is reported as -3.29%.
`O=C(NCc1ccccc1)c1c(Cl)nc(Cl)c(Cl)c1Cl` was tested, and the inhibition was 42.1%.
With `Cc1cc(C(C)(C)C)cc(C)c1Cn1c2[n+](c3ccc(C(F)(F)F)cc31)CCCCC2` the inhibition was 11%.
In the case of `COc1ccc(NC(=O)c2ccc(-c3ccccc3)cc2)cc1S(=O)(=O)N1CCOCC1`, the inhibition is reported as 12%.
`O=C(Nc1cccc2ccccc12)OC1C=CS(=O)(=O)C1` (stereo not given) showed an inhibition of 25.6%.
`COc1cc(/C=C(/C(=O)c2cccs2)c2nc3ccccc3[nH]2)cc(OC)c1O` was tested, and the inhibition was 31.4%.
`COc1ccc(C(=O)Nc2c(-c3cccs3)c(=O)c3ccccc3n2C)cc1` showed an inhibition of -10.2%.
With `Cc1cc(Br)ccc1NC(=O)c1cnc(N2CCN(c3ccccn3)CC2)c2ccccc12` the inhibition was 15.6%.
`COc1ccc(NC(=O)c2sc(=O)n(Cc3ccccc3C#N)c2C)cc1OC` was tested, and the inhibition was 7.52%.
`COc1ccc(-c2nc(CSCC(=O)NCc3ccco3)c(C)o2)cc1` gave an inhibition of 42.1%.
`COc1ccc(Cl)cc1NC(=O)CN(C)CC(=O)Nc1c(C)n(C)n(-c2ccccc2)c1=O` gave an inhibition of 14.8%.
`CC(C)(C)c1cc(C(=O)N/N=C/c2ccccc2O)n(-c2ccccc2)n1` gave an inhibition of 35.7%.
For `COc1ccc(NC(=O)C2CCN(S(=O)(=O)c3ccc4c(c3)CC(C)N4C(C)=O)CC2)cc1OC` (stereo not given), the inhibition was 9.24%.
In the case of `O=C(N/N=C/c1c(O)ccc2ccccc12)c1ccc(Br)o1`, the inhibition is reported as 57.3% (active).
